Drawing on ChEMBL document CHEMBL4808148, “HDAC6 screening dataset using tau-based substrate in an enzymatic assay yields selective inhibitors and activators” (2021), this text covers inhibition for 52 molecules.

In assay [1] the target is T1, Protein deacetylase HDAC6 (Homo sapiens) (UniProt Q9UBN7).
T1 sequence (whole entry): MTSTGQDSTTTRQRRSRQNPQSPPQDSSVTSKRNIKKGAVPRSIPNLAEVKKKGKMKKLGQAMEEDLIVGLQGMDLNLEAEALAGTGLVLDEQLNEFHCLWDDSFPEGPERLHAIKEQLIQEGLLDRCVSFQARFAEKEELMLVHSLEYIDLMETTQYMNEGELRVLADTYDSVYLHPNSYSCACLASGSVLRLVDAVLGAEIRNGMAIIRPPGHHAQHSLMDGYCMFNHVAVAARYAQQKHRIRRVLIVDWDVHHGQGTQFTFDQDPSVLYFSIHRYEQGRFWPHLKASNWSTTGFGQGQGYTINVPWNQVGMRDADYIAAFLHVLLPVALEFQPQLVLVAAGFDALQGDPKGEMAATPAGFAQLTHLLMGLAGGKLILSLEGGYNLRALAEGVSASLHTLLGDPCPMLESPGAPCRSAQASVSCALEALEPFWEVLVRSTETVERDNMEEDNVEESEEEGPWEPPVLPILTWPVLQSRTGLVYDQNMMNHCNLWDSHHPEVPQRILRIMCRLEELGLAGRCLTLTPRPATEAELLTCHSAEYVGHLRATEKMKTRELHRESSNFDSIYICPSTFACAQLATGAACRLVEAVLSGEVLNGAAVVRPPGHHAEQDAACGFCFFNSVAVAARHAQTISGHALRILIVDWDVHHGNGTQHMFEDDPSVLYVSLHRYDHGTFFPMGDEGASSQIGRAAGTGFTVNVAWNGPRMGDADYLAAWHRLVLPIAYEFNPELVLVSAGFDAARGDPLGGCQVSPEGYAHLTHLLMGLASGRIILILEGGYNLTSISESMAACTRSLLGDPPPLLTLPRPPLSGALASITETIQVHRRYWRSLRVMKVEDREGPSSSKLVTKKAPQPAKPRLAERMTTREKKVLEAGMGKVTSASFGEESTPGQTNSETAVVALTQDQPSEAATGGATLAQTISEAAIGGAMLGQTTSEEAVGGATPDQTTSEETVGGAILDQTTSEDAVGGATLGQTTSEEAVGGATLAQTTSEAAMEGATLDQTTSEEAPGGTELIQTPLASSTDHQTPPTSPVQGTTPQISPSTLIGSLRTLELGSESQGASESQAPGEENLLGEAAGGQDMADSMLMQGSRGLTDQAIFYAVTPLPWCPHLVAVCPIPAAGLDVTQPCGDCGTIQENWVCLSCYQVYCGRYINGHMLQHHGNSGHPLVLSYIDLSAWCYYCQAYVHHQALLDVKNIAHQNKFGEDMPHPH
The settings on record: at 10 µM.

The target in assay [2] is Protein deacetylase HDAC6 (Homo sapiens) (UniProt Q9UBN7). The settings on record: at 10 µM. The source holds these as a separate data set.

The campaign covered roughly 5,600 compounds. About 150 (2.7%) showed an effect of 50% or more. This excerpt belongs to a sample that is enriched for strong results.

In general, inhibition refers to the change of the read-out against control, counted positive when it falls. Turning to `CC(=O)C1=C(O)C=C2Oc3c(C(C)=O)c(O)c(C)c(O)c3[C@@]2(C)C1=O`, in assay [1], the inhibition is -7.8%.

For `Cc1cc(CCCOc2c(C)cc(-c3noc(C(F)(F)F)n3)cc2C)on1`, the inhibition in assay [1] is -3.38%.

Take `COc1cc2nc(N3CCN(C(=O)C4CCCO4)CC3)nc(N)c2cc1OC` (configuration not stated): the inhibition in assay [1] came out at 79%.

Take `N#Cc1c(N)nc(SCc2csc(-c3ccc(Cl)cc3)n2)c(C#N)c1-c1ccc(OCCO)cc1`: the inhibition in assay [1] stood at 2.06%.

On to `Cc1ccc(-c2ccc(F)cc2COc2ccc(CCC(=O)O)cc2)cc1`, for which the inhibition in assay [1] was 2.57%.

Take `COCCOc1ccc(N2CCN(CCn3ncc4c3nc(N)n3nc(-c5ccco5)nc43)CC2)cc1`: the inhibition in assay [1] is 4.38%.

For the molecule `C[C@H](NC(=O)/C(C#N)=C/c1ccc(O)c(O)c1)c1ccccc1`, the inhibition in assay [1] turned out to be 20.7%.

Take `CS(=O)(=O)Nc1ccc2oc3c(OC(F)F)ccc(C(=O)Nc4c(Cl)cncc4Cl)c3c2c1`: the inhibition in assay [1] stood at -3.43%.

Consider `COc1cccc(/C=N/C=N/c2cccc(OC)c2)c1`, for which the inhibition in assay [1] came to 89.1%.

Consider `COc1cc2c(c(OC)c1OC)-c1c(cc3c(c1OC)OCO3)C[C@@H](C)[C@@H](C)C2`, for which the inhibition in assay [1] worked out at -5.94%.

For `O=C(Nc1ccncc1)c1cc([N+](=O)[O-])ccc1Cl`, the inhibition in assay [1] was -9.26%.

For `O=C(CN1CCN(Cc2ccc3c(c2)OCO3)CC1)N1c2ccccc2Sc2ccccc21`, the inhibition in assay [1] was 4.21%.

Consider `Cn1ccc2cc3c(cc21)CCN3C(=O)Nc1cccnc1`, for which, in assay [1], the inhibition is 69.4%.

`CC1(C)CCC(C)(C)c2cc(NC(=O)c3ccc(C(=O)O)cc3)ccc21`: the inhibition in assay [1] was -2.96%.

As to `CCCC[C@]1(CC)CS(=O)(=O)c2cc(CNC(CC(=O)O)CC(=O)O)c(OC)cc2[C@@H](c2ccccc2)N1`, the inhibition in assay [1] was 0.63%.

As for `O=C(NC1CC1)c1cc(-c2cccs2)on1`, the inhibition in assay [1] was determined as 60.8%.

Consider `CNC(=O)c1cc2c(cn1)[nH]c1ccccc12`, for which the inhibition in assay [1] is 15.7%.

In the case of `C=C1CC/C=C(\C)CC[C@@H]2[C@@H]1CC2(C)C`, the inhibition in assay [1] turned out to be 2.39%.

For the molecule `FC(F)(F)c1ccc(Nc2ncnc3cc(-c4ncccc4C(F)(F)F)ccc23)cc1`, the inhibition in assay [1] was 6.46%.

For the molecule `CC(C)Cc1ccc([C@@H](C)C(=O)NS(C)(=O)=O)cc1`, the inhibition in assay [1] is -2.75%.

As for `CN1CCC(NC(=O)c2cc(-c3c(O)cc(O)cc3Oc3ccc([N+](=O)[O-])cc3)on2)CC1`, the inhibition in assay [1] amounted to -7.8%.

In the case of `CC(C)[C@@H](N)C(=O)O`, the inhibition in assay [1] worked out at 1.7%.

Regarding `CN(C)c1ccc(C(=C2C=CC(=[N+](C)C)C=C2)c2ccc(N(C)C)cc2)cc1`, in assay [1], the inhibition was 59.7%.

Take `CCCCOc1ccc(C(=O)Nc2ccc(F)cc2F)cc1`: in assay [1], the inhibition was 49%.

With `CCC(CC)Nc1cc(C)nc(Oc2c(C)cc(C)cc2C)c1C`, the inhibition in assay [1] came to -6.76%.

Regarding `O=C1NC(=O)/C(=C/c2ccc3c(c2)OC(F)(F)O3)S1`, the inhibition in assay [1] was determined as -1.91%.

As for `COc1ccc(-c2cc(=O)c3c(O)cc(O[C@@H]4O[C@H](CO[C@@H]5O[C@@H](C)[C@H](O)[C@@H](O)[C@H]5O)[C@@H](O)[C@H](O)[C@H]4O)cc3o2)cc1O`, the inhibition in assay [1] came out at 8.42%.

Take `CCCn1c(=O)[nH]c2nc(-c3ccc(S(=O)(=O)O)cc3)[nH]c2c1=O`: in assay [1], the inhibition was 1.08%.

`Cc1cccc(NC(=O)CN2CCC(c3ccccn3)CC2)c1`: the inhibition in assay [1] came out at 32%.

As for `O=C(NC1CCN(CCc2c[nH]c3ccccc23)CC1)c1ccccc1`, the inhibition in assay [1] worked out at 22.6%.

As for `Cc1cc(-c2nc(-c3ccc(OC(F)(F)F)cc3)no2)nn1Cc1ccnc(N2CCN(C3CC3)CC2)c1`, in assay [1], the inhibition is -4.46%.

For `COc1ccc(C(=O)C2CCN(CC(=O)N(Cc3nc4c(c(=O)[nH]3)COCC4)CC3CC3)CC2)cc1`, the inhibition in assay [1] is -1.1%.

As for `O=C(CCCCCCNC(=O)c1cnc(N(c2ccccc2)c2ccccc2)nc1)NO`, the inhibition in assay [1] was 97.5%.

For `COc1cc(Cc2cnc(N)nc2N)cc(OC)c1OC`, the inhibition in assay [1] amounted to -5.72%.

As for `N=C(N)c1cc2ccc(OC(=O)c3cccs3)cc2s1`, the inhibition in assay [1] was determined as 98.3%.

With `O=C(CCCCCCC(=O)NO)NO`, the inhibition in assay [1] came to 96.5%.

For the molecule `COc1ccc(-c2cc(=S)ss2)cc1`, the inhibition in assay [1] turned out to be 67.3%.

Regarding `Nc1nc(N)c2nc(-c3ccccc3)c(N)nc2n1`, in assay [1], the inhibition is 22%.

`CC(C)(C)c1cc(C(=O)/C=C/c2ccc(C(=O)O)cc2)cc(C(C)(C)C)c1`: the inhibition in assay [1] was 2.42%.

On to `O=C1N=C(NCc2cccs2)S/C1=C\c1ccc2ncccc2c1`, for which the inhibition in assay [1] is 13.2%.

On to `O=C1C[C@@H](c2ccccc2)Oc2cc(O)cc(O)c21`, for which the inhibition in assay [1] is 4%.

Consider `Cc1ccc(O)c(/N=N/c2ccccc2)n1`, for which the inhibition in assay [1] is 99.5%.

Regarding `NCc1ccc(S(N)(=O)=O)cc1`, the inhibition in assay [1] was 0.53%.

With “BIS(MALTOLATO)OXOVANADIUM(IV), CHEMBL286447”, the inhibition in assay [2] is 1.5%.

For the molecule `CC#C[C@@H](CC(=O)O)c1ccc(OCc2cccc(-c3ccc(C(F)(F)F)cc3)c2)cc1`, in assay [1], the inhibition was 5.76%.

`O=C(CC(c1ccccc1)c1ccccc1)N1CCN(C(c2ccccc2)c2ccccc2)CC1`: in assay [1], the inhibition was -2.23%.

On to `O=C(O)c1ccccc1`, for which the inhibition in assay [1] worked out at 3.92%.

For `CCOC(=O)c1c(C)n(C)c2ccc(O)cc12`, the inhibition in assay [1] is 0.03%.

As to `CCS(=O)(=O)c1ccc2oc(-c3ccc4ccccc4c3)nc2c1`, in assay [1], the inhibition was determined as 37.2%.

As for `Nc1nccc(/C=C/c2ccccc2)n1`, the inhibition in assay [1] amounted to 96.2%.

Take `CCOc1cc(OCC)c(C(=O)CCC(=O)O)cc1OCC`: the inhibition in assay [1] is -6.02%.

As to `NC(Cn1ccc(=O)n(Cc2ccccc2C(=O)O)c1=O)C(=O)O` (configuration not stated), the inhibition in assay [1] was -9.78%.
